The values below come from PubChem BioAssay (NCI).

This is part of a sample that, as a whole, favours compounds with a hit. Of some 83,000 tested, about 20% had one in any assay.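 Activity criterion: percent growth below 10, measured after cells in 96-well plates were exposed to a single compound concentration for 48 hours.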 Values without a mark were called inactive. The source made the active and inactive calls.

The assay has as its system EKVX NSCLC. The assay is described as follows: NCI-60 one-dose screen, 48 h (100 = growth as untreated, 0 = no growth, -100 = all killed). The settings on record: 10 µM unless noted. Here is the method:
Growth inhibition of the EKVX human Non-Small Cell Lung tumor cell line is measured as a screen for anti-cancer activity. Cells are grown in 96 well plates and exposed to the test compound for 48 hours. Compounds are tested at a single concentration, which is 10^-5 M for most compounds. The reported endpoint is percent growth (GI% or GIPRCNT), where numbers from 0 - 100% represent growth inhibition, and numbers from -100% - 0 represent cell death. For example, a value of 40 represents 60% growth inhibition. A value of 0 means no net growth occurred over the course of the experiment. A value of -40 indicates 40% of cells at the beginning of the experiment died by the end of the experiment. A value of -100 means all cells are dead at the end of the experiment.
NCI-60 Human Tumor Cell Lines Screen was performed using the standard one-dose NCI protocol, which is described in more detail at https://dtp.cancer.gov/discovery_development/nci-60/default.htm.
Compounds with GIPRCNT values below 10 were considered active. Activity score was based on GIPRCNT using the following formula: […]
Score is 0 for GIPRCNT values of 100 or above, 50 for GIPRCNT values of 0, and 100 for GIPRCNT values of -100.
Consider `O=c1[nH]c(SCc2ccccc2)nc2nc(Nc3ccc(NC(=S)Nc4ccccc4)cc3)nc(-c3ccc(O)cc3O)c12`, for which the growth was 95.9%.

`COc1ccc(-c2cnc(SCC(=O)Nc3ccc(-c4nc5ccccc5s4)cc3)n2-c2ccc(OC)cc2)cc1`: the growth was 108%. The figure for `COc1cccc(N2CCN(c3cccc(C)n3)CC2)c1` is 106%.

For the molecule `Nc1ncnc2c1CN(Cc1ccccc1)CC2`, the growth is 110%.

In the case of `O=C(CSc1nnc(-c2cc(-c3ccccc3)nc3ccccc23)o1)c1ccc(Br)cc1`, the growth was 107%. The figure for `Nc1nc2c(c(=O)[nH]1)C1(C(=O)Nc3ccccc31)c1c(nc(N)[nH]c1=O)N2` is 104%. Turning to `COc1cc(/C=C\C(C)=N\Nc2ccccc2)ccc1O`, the growth was 94.1%. The same measure for `COc1ccc(C2=NN(C(N)=S)C(c3ccc4c(c3)OCO4)C2)cc1` (stereo not given): 29.1%. As for `N#Cc1c(-c2ccccc2)cc(-c2ccccc2)n(CC(=O)O)c1=O`, the growth is 81.4%. Consider `CCCCN1c2nc3ccccc3cc2Sc2cc3ccccc3nc21`, for which the growth is 85.1%. The figure for `O=C(N/N=C/c1cccc([N+](=O)[O-])c1)c1ccc(Br)o1` is 103%; for `O=C1NC(=S)S/C1=C\c1cc(Br)ccc1O` it is 107%. On to `O=C(Nc1cccc(Cl)c1)Nc1cccc(Cl)c1`, for which the growth was 72.5%. The same measure for `O=C(Oc1cccc2ccccc12)c1ccccc1C(=O)c1ccccc1`: 80%; for `CCOC(=O)C(Br)=P(c1ccccc1)(c1ccccc1)c1ccccc1`: 103%. The figure for `CCOC(=O)N1CCC(N=C2CSc3nnc(-c4cc(C(F)(F)F)cc(C(F)(F)F)c4)n3N2)CC1` is 31.2%.

With `O=Nc1c2cccnc2n2nnc3ccc(Cl)cc3c12`, the growth is 77.4%. For `CCN(CC)CCCCCCCNc1c2ccc(Cl)cc2nc2ccc(OC)cc12`, the growth was -6.42% (active). In the case of `COc1cnc2c(c1)C(=O)c1c-2n(CCCN2CCC(O)CC2)c(=O)c2cc(F)ccc12`, the growth was 2.5% (active).

Take `O=C(COc1ccc(/C=C2\Cc3ccccc3C2=O)cc1)c1ccc(Cl)cc1`: the growth is 101%. `CC[C@@H](C)/C=C(C)/C=C/C(=O)c1c(O)c(-c2ccc(O)cc2)cn(OC2CC(=O)CCC(C)OC(=O)CC2O)c1=O` (stereo not given in full): the growth was 5.02% (active). With `Cc1ccc(S(=O)(=O)NCCN2c3nc4ccccc4cc3Sc3cc4ccccc4nc32)cc1`, the growth was 70.3%. The figure for `COc1ccc2nc(NC(=O)CN3CCn4c(nnc4C(F)(F)F)C3)sc2c1` is 73.1%. On to `COc1cc(/C=N/NC(=O)c2ccc(C(F)(F)F)nc2Nc2cc(Cl)ccc2C)cc(OC)c1OC`, for which the growth was 93.6%. The figure for `C/C=C(/C(=C/C)c1ccc(O)cc1)c1ccc(O)cc1` is 35.7%. The same measure for `O=CN1N=C(c2ccc(Cl)cc2)CC1c1cccc(Nc2ccnc3cc(Cl)ccc23)c1` (stereo not given): 30.3%; for `O=Cc1ccccc1C(=O)O`: 94%. The figure for `OCCN1CCN(CCCN2c3ccccc3Sc3ccc(C(F)(F)F)cc32)CC1` is 47.2%; for `N/C(=N\c1nc2ccccc2s1)NC(=O)Nc1ccccc1Cl` it is 41.2%. For the molecule `O=C(N/N=C/c1ccc(Cl)cc1Cl)c1ccccc1Nc1cccc(C(F)(F)F)c1`, the growth was -27.9% (active). The figure for `N#Cc1c(-c2ccccc2)cc(-c2ccccc2)n(CCCC(=O)O)c1=O` is 94%; for `COc1cnc2c(c1)C(=O)c1c-2n(CCCN2CCCC2)c(=O)c2cc(F)ccc12` it is 4.91% (active). The figure for `CC[C@@H](C)/C=C(C)/C=C/C(O)=C1\C(=O)N[C@@H](Cc2ccc(OC(=O)[C@@](OC)(c3ccccc3)C(F)(F)F)cc2)C1=O` is 54.1%.

For `N[C@H](CS)C(=O)O`, the growth is 97.7%.

Regarding `COc1ccc2nc(-c3ccc(Cl)cc3)cc(-c3nnc(SCC(=O)Nc4ccc(C(C)=O)cc4)n3-c3ccccc3)c2c1`, the growth is 101%. The figure for `O=C1OC(Oc2ccccc2)(c2ccccc2)c2ccccc21` (stereo not given) is 133%. In the case of `CC[n+]1c(/C=C/c2ccc(N3CCCC3)cc2)cccc1/C=C/c1ccc(N2CCCC2)cc1`, the growth is -76.4% (active). `CC1Cc2ccccc2N1C(=O)c1ccc(C(=O)c2ccccc2)cc1` (stereo not given): the growth is 88.3%. Consider `O=CN1N=C(c2ccc(Nc3ccnc4cc(Cl)ccc34)cc2)CC1c1ccc(Cl)cc1` (stereo not given), for which the growth is 40.5%.

As to `c1ccc(CN=C(NCc2ccccc2)NCc2ccccc2)cc1`, the growth is 28.2%.
